From PubChem
IMPase cell inh = membrane-permeable compound that blocks inositol monophosphatase. CHO-M1 cells, IP1 accumulation, HTRF TR-FRET ratio. inhibition (IP1 accumulation), % at 46.1 µM. 120,000 tested, under 10 active. AID 901; active means well fitted curve in the direction sought with a large enough effect in the signal ratio, not every such curve was filed as active; inconclusive means small, poorly fitted or top-dose-only effect, or a change in a side signal; inactive means no such curve, though single readings can be large or run the other way; the % refers to the signal ratio;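 further: cells stimulated with carbachol in lithium chloride buffer; plate controls were DMSO basal wells for no effect and reference inhibitor wells for full effect; higher means more IMPase inhibition seen as more IP1 and lower FRET ratio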
Target sequence (P97697 whole entry, looked up): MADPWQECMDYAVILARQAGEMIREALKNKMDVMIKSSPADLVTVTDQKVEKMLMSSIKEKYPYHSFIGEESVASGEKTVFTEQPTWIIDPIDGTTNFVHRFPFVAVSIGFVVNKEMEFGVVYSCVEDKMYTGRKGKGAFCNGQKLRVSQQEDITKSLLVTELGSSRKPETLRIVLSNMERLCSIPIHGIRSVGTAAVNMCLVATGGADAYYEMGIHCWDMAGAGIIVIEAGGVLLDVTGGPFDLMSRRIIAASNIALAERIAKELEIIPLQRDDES
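CHO-M1 cells (CHO stably expressing M1 receptor), compound up to 46 uM final, stimulated with carbachol (50 uM as added) in buffer with 50mM LiCl, pH 7.4, 30 min at 37C. Cytosolic IP1 read by TR-FRET; AC50 from Hill fits.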
HPGD block = HPGD (human) dehydrogenase inhibition | purified HPGD, NADH fluorescence kinetic, PGE2 substrate | Potency, µM, for the others: at the top dose activity change, negative = inhibition, actives largely listed as inhibitors | 150,000 compounds, 4.3% hits | P15428; further: potency means the concentration at half of the fitted maximal effect
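20 nM HPGD preincubated 15 min at room temperature with compound in 50 mM Tris-HCl pH 8, 0.01% Tween 20. Started with 1 mM NAD+ and 30 uM prostaglandin E2; NADH fluorescence (360/450 nm) read 5 times over 30-s intervals, last minus first.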
ALDH1A1 inh = inhibitors of human aldehyde dehydrogenase 1A1. P00352. Purified ALDH1A1, NADH fluorescence, propionaldehyde substrate. Potency, µM (highest dose often 75.3 µM), for the others: top-dose activity, negative = inhibition, usual class: inhibitors. 220,000 compounds, 7.3% hits. AID 1030;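 further: potency means the concentration at half of the fitted maximal effect; plate controls were no enzyme wells and a reference inhibitor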
* = called active by the depositor; ? = inconclusive; . = no result shown; [ ] = dose if it differs, or a comment. In the library only some 9% were active in any assay of this set; here they are far more common. Unless noted, the call rests on the fitted dose curve; in most records, active means well fitted inhibition curve with a large enough effect (not every such curve was filed as active); inconclusive means small, poorly fitted or top-dose-only effect, or another doubt; inactive means no such curve, though single readings can be large or run the other way. Unless noted, on the % scale 0 is the no-effect control and ±100 the full control effect.

SMILES	IMPase cell inh	HPGD block	ALDH1A1 inh
CN(C)C(=O)CCSc1nnc(-c2ccncc2)o1	.	.	5%
COC1=C/C(=C/c2c(N)n3nc(-c4ccc(C)cc4)sc3nc2=O)C=CC1=O	.	.	1.1µM*
Cc1ccc(S(=O)(=O)N2CCN(Cc3cc(Br)ccc3O)CC2)cc1	4	.	.
COC(=O)c1ccc(C(NC(=O)OCc2ccccc2)/C(I)=C/[C@@H](C)C(=O)NCc2ccc(C)o2)cc1 (stereo not given in full)	.	-27%	28µM*
O=C(Nc1nnc(-c2ccco2)o1)c1ccc(S(=O)(=O)N2CCCC2)cc1	.	.	35µM*
O=S(=O)(c1cccc(-c2nnc3n2CCCCC3)c1)N1CCCC1	.	.	-3%
CCN1CCCC1CNC(=O)C(=O)Nc1ccccc1OC (stereo not given)	-2	-7%	8%
CCOC(=O)C(Oc1ccc2c(-c3ccccc3)cc(=O)oc2c1)c1ccccc1 (stereo not given)	.	-19%	?
OCC1OC(n2nc3ccccc3n2)C(O)C(O)C1O (stereo not given)	-3	-3%	3%
COC(=O)c1ccc(CSc2nnc(-c3ccccc3)n2C)o1	.	.	-10%
CCC(=O)N1C(=O)C2(Nc3ccccc3N2)c2ccccc21	.	.	5%
Cc1ccc(Cn2c(Sc3nnc(C)s3)nc3c2c(=O)[nH]c(=O)n3C)cc1	7	-2%	-18%
Cc1ccc(CCN2CC(C(=O)NCCN3CCCCCC3)CC2=O)cc1 (stereo not given)	5	2%	11%
CCCN(CCC)C(=O)COc1cc(=O)n(CC)c2ccccc12	1	25µM*	-7%
COC(=O)c1cc(NC(=O)c2cccc(C(F)(F)F)c2)c(=O)oc1C	.	.	-8%
CCOC(=O)CC(=O)CSc1ncnc2c1oc1ccccc12	?	14µM*	-6%
COC(=O)CNc1nc(OC)nc(N(C)C)n1	3	-5%	8%
CCc1ccc2c(-c3cccc(Cl)c3)nc(=O)n(CC)c2n1	-8	-12%	?
CN(Cc1cccc(F)c1)C(=O)c1ccc(S(=O)(=O)C(F)F)cc1	7	32µM*	?
CCCC(=O)Nc1ccc(C(=O)NNC(=O)c2cccc([N+](=O)[O-])c2)cc1	.	.	14%
CCOC(=O)N1CCN(C(=O)C(=O)NN)CC1	.	.	13µM*
O=C(COc1ccccc1C(=O)c1cnn(-c2ccccc2)c1)Nc1ccccc1	9	-15%	-5%
Cc1coc(NC(=O)CSc2nc(-c3ccncc3)cc(C(F)(F)F)c2C#N)n1	-5	-25%	0%
Cc1ccccc1NC(=O)CSc1nc2n(n1)CCCCC2	.	-11%	-8%
CCC(C(=O)OC)n1cnc2c(nnn2-c2ccc(OC)cc2)c1=O (stereo not given)	3	-18%	-15%
SMILES	IMPase cell inh	HPGD block	ALDH1A1 inh
CCOC(=O)c1c(N)sc(C(N)=O)c1C	-13	?	25µM*
O=C1C2C3C=CC(CNS(=O)(=O)c4ccccc4[N+](=O)[O-])(O3)C2C(=O)N1c1ccccc1 (stereo not given)	.	.	0.89µM*
Cc1ccc(N(CC(N)=O)C2SC(=O)N(Cc3cccc(C(=O)O)c3)C2=O)cc1 (stereo not given)	8	-9%	20µM*
CC(Sc1nnc(-c2cccnc2)n1-c1ccccc1F)C(=O)N1CCCc2ccccc21 (stereo not given)	20	-8%	2%
CCCCCN1N=C(C)CC1=O	.	.	0.63µM*
CC(C)C(=O)c1cn(CC(=O)NCC2CCCO2)c2ccccc12 (stereo not given)	-1	-13%	22µM*
Cc1ccc(C(=O)CCNc2ccc(Cl)cc2)o1	4	-10%	4µM*
O=c1c(O)c(-c2ccc(O)c(O)c2)oc2ccccc12	2	-16%	-15%
CCn1c(C)nc([N+](=O)[O-])c1Sc1ccc(F)cc1	.	-27%	?
CCCCN1C(=O)c2ccc(C(=O)Nc3c(N)n(CCCC)c(=O)n(C)c3=O)cc2C1=O	15	2%	?
CCCn1nc2cc(C(=O)NCCc3cccs3)ccc2c1OCC	10[1.84 µM]	?	?
Cc1cccc2[nH]c(CN(C)Cc3nc(CC4CC4)no3)nc12	.	.	2%
CCOc1ccc(N2C(=O)CC(n3nc(C)cc3C)C2=O)cc1 (stereo not given)	11	-3%	?
CC(C)CNC(=O)COc1ccccc1[N+](=O)[O-]	11	.	1%
CCc1nn2c(=O)cc(COc3ccc(/C=C4\C(=N)N5N=C(C)SC5=NC4=O)cc3)nc2s1	.	.	8.9µM*
O=C(Nc1nnc(C(F)(F)F)s1)c1ccc(N2C(=O)C3C4C=CC(C4)C3C2=O)cc1 (stereo not given)	-1	14µM*	1%
